Test results as given in PubChem BioAssay (Tox21).
Where “and” joins values, the source holds several entries; their conditions need not be identical. Equal values may be shown once. Results filed as inconclusive are left out. Values without a mark were called inactive. Calls of active or inactive are those of the source. Calls follow the shape of the dose curve; as a rule, active = well fitted inhibition curve with a large enough effect in the repeat runs; inconclusive = weak or mixed curves; inactive = no such curve, though single readings can be large or run the other way.

test: qHTS assay to identify small molecule antagonists of the thyroid receptor (TR) signaling pathway (AID 743065); settings: GH3.TRE-Luc, T3-stimulated luciferase inhibition, 23.5 h; series mostly up to 70.3 µM; activity, negative = inhibition: at the top concentration; also: nearly all actives have a fitted effect of over 55% in size
Description: U.S. Tox21 Program National Center for Advancing Translational Sciences [NCATS] NIH Chemical Genomics Center [NCGC] U.S. Environmental Protection Agency [EPA] National Institutes of Environmental Health Sciences [NIEHS] National Toxicology Program [NTP] U.S. Food and Drug Administration [FDA] Tox21 Assay Overview: Thyroid receptor (TR), a nuclear hormone receptor, plays an important role in development, proliferation, differentiation, metabolism, brain function, and cardiovascular system. […] To profile the Tox21 10K compound library in TR signaling, a cell-based GH3-TRE-Luc assay (GH3.TRE-Luc cell line, developed by the laboratory of Dr. Albertinka J. Murk, Wageningen University) was used to measure the inhibition of TR. GH3 (rat pituitary tumor) cells stably expressing a TR activity sensor consisting of two TR response elements and a luciferase reporter gene.
Tox21 Assay Protocol Summary: GH3.TRE-Luc cells were dispensed at 1500 cells/4 uL/well into 1536-well white solid bottom plates using a Multidrop Combi dispenser (Thermo Fisher Scientific Inc., Waltham, MA). After the assay plates were incubated at 37 C for 4 hours, 23 nL of library compound or DMSO controls was transferred to the assay plates by a pintool station (Kalypsys, San Diego, CA), followed by addition of 1 ul of T3 (1 nM, final concentration in the wells) to stimulate TR transactivation. The assay plates were incubated at 37 C for 23.5 h, and then 1 uL of CellTiter-Fluor reagent (Promega, Madision, WI) of measuring cytotoxicity was added to each well using a Bioraptr Flying Reagent Dispenser (FRD) workstation (Beckman Coulter, Indianapolis, IN, USA). The plates were incubated at 37 C and 5% CO2 for additional 30 min, and fluorescence intensity was measured by a ViewLux plate reader (PerkinElmer, Shelton, CT). For measuring luciferase reporter gene activity, 4 uL of ONE-Glo Luciferase Assay reagent (Promega) was added to each well using a Bioraptr FRD (Beckman Coulter), followed by 30 min incubation at room temperature. The luminescence intensity of plates was recorded by a ViewLux plate reader (PerkinElmer, Shelton, CT).
% is scaled to controls: 0 for no effect and ±100 for the full control effect; potency is read from the fitted curve at half-maximal effect.

Row | Compound | activity, negative = inhibition | Potency
1 | Cc1c(C)c2c(c(C)c1OC(=O)c1cccnc1)CC[C@@](C)(CCC[C@H](C)CCC[C@H](C)CCCC(C)C)O2 | 9.34% | 
2 | COc1ccc(-c2coc3cc(O)ccc3c2=O)cc1 | -26.4% | 
3 | O=C1c2ccccc2C(=O)N1SC1CCCCC1 |  | 24.3 µM (active) and 15.4 µM (active)
4 | C=CC(=O)OCCOC(=O)C=C |  | 38.6 µM (active)
5 | Cc1c(C)c2c(c(C)c1O)CC[C@@](C)(CCC[C@H](C)CCC[C@H](C)CCCC(C)C)O2 |  | inactive
6 | O=[N+]([O-])c1ccc(F)c(Cl)c1 | -6.26% | 
7 | OC[C@@H](O)[C@@H](O)CO | 10.6% | 
8 | CC(CO)Oc1ccccc1 (stereo not given) | -0.464% [at 95 µM] | 
9 | C=CCn1c(=O)n(CC=C)c(=O)n(CC=C)c1=O | 0.463% | 
10 | Cc1cccc(C(=O)O)c1O | 3.29% | 
11 | c1ccsc1 | 4.92% | 
12 | C[C@@H](O)[C@H](N)C(=O)O | 10.5% | 
13 | CC(C)CCCCCOC(=O)CCS | -4.19% | 
14 | Clc1ccnc(Cl)n1 | -3.17% [at 95 µM] | 
15 | Cc1ccc(O)c(O)c1 |  | 26.5 µM (active)
16 | O=C(O)c1cc(-c2ccc(F)cc2F)ccc1O | -1.04% [at 32.5 µM] | 
17 | O=[N+]([O-])c1ccc(O)cc1C(F)(F)F |  | 21.7 µM (active)
18 | C=C(C)c1cccc(C(=C)C)c1 | 0.465% | 
19 | [Cl][Pt-2]([Cl])([Cl])[Cl] | -13.6% [at 95 µM] | 
20 | CN1CCN2c3ccccc3Cc3ccccc3C2C1 (stereo not given) |  | 23.7 µM (active)

Row | Compound | activity, negative = inhibition | Potency
21 | COc1cc2nc(N3CCN(C(=O)c4ccco4)CC3)nc(N)c2cc1OC |  | 8.41 µM (active)
22 | Oc1ccccc1O |  | 43.8 µM (active) and 43.3 µM (active)
23 | COc1ccc(NC(=O)CC(C)=O)cc1 | 12% | 
24 | CC/C=C\CCCCCO | 0.182% | 
25 | ClCCl | -8.61% | 
26 | NC[C@H]1O[C@H](O[C@H]2[C@H](O[C@@H]3O[C@H](CO)[C@@H](O)[C@H]3O)C(O)[C@H](N)C[C@@H]2N)[C@H](N)[C@@H](O)[C@@H]1O (stereo not given in full) | 6.92% [at 32.5 µM] | 
27 | C=CCCC(=O)/C=C/C1C(C)=CCCC1(C)C (stereo not given) |  | 61.1 µM (active)
28 | O=c1[nH]c2ccccc2n1CCCN1CCN(C(c2ccccc2)c2ccccc2)CC1 |  | 23.7 µM (active)
29 | C1CCC(SSC2CCCCC2)CC1 | 0.374% | 
30 | Cc1ccc(C)cc1 | -5.61% | 
31 | COC(C)=O |  | inactive
32 | CCCNCCC | 3.46% [at 95 µM] | 
33 | CCCC[P+](C)(CCCC)CCCC | -5.8% [at 95 µM] | 
34 | C=C(CC)C(=O)c1ccc(OCC(=O)O)c(Cl)c1Cl |  | 26.6 µM (active) and 54.1 µM (active)
35 | O[C@@H]([C@H](O)[C@H](O)CBr)[C@H](O)CBr |  | inactive
36 | CCCCN(CCCC)CC(O)c1cc(Cl)cc2c1-c1ccc(Cl)cc1/C2=C/c1ccc(Cl)cc1 (stereo not given) |  | 29.8 µM (active)
37 | C[Si](Cl)(c1ccccc1)c1ccccc1 | -22.7% | 
38 | CCCCCCCC/C=C\CCCCCCCCN | 1.34% | 
39 | Cc1cccc2cccnc12 | 16.2% | 
40 | Clc1nnc(Cl)c2ccccc12 | -7.2% | 
